Results on 30 molecules are retold here after PubChem BioAssay AID880 (National Center for Advancing Translational Sciences (NCATS), 2007).

Hit rate of the full screen: of about 230,000 compounds, about 1,000 (0.43%) were called active. Calls follow the shape of the dose curve; as a rule, active = well fitted inhibition curve with a large enough effect (not every such curve was filed as active); inactive = no such curve, though single readings can be large or run the other way. The entries come from a sample that favours actives as a whole.
% is scaled to controls: 0 for no effect and ±100 for the full control effect; potency is read from the fitted curve at half-maximal effect.

Sequence of Guanine nucleotide-binding protein G(i) subunit alpha-1 (Homo sapiens) (P63096 whole entry, looked up): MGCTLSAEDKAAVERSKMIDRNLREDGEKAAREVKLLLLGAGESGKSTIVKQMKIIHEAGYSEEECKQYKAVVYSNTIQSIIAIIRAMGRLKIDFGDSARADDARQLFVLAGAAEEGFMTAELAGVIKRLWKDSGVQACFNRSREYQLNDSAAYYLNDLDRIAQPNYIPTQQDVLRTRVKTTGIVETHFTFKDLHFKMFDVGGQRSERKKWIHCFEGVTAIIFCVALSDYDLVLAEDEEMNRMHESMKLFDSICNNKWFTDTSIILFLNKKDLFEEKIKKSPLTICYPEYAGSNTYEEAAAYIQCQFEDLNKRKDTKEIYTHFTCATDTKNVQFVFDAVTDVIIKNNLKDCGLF

The assay concerns the target Guanine nucleotide-binding protein G(i) subunit alpha-1 (Homo sapiens) (UniProt P63096). Nature of the assay: qHTS Assay for Inhibitors of RGS12 GoLoco Motif Activity (Red Fluorophore). Also: nearly all actives have a fitted effect of over 30% in size. The settings on record: Gai1:RGS12 GoLoco peptide FP, rhodamine, 10 min; series mostly up to 61.6 µM; activity, negative = inhibition: at the top concentration. From the text:
Assay Submitter: Siderovski, David P, University of North Carolina at Chapel Hill
Screening Center PI: Austin, C.P.
Screening Center: NIH Chemical Genomics Center [NCGC]
G-protein-coupled receptors (GPCRs) are major targets for drug discovery. The regulator of G-protein signaling (RGS)-protein family has important roles in GPCR signal transduction. RGS proteins contain a conserved RGS-box, which is often accompanied by other signaling regulatory elements. RGS proteins accelerate the deactivation of G proteins to reduce GPCR signaling; however, some also have an effector function and transmit signals. Combining GPCR agonists with RGS inhibitors should potentiate responses, and could markedly increase the agonist's regional specificity. The diversity of RGS proteins with highly localized and dynamically regulated distributions in brain makes them attractive targets for pharmacotherapy of central nervous system disorders. […] A complex of Gai1 and fluorescently labeled G-alpha-binding peptide (the "GoLoco motif") derived from RGS12 is incubated with library members. Inhibitors of the binding are detected by a decrease in the fluorescence polarization (FP) of the fluorophore. Protein was supplied by Prof. David Siderovski, University of North Carolina at Chapel Hill.
Assay Buffer: 10 mM Tris-HCl, 150 mM NaCl, 0.1 mM GDP (prepared fresh), and 0.05% NP40 at pH 7.5.
15 nM Rhodamine labeled peptide/25 nM protein in columns 1, 2, 5 - 48. Titration of unlabeled peptide control ([H][…][NH2], custom synthesized and HPLC-purified by Tufts University Core Facility) from 20 mM, then 1:2 dilution, 16-point in duplicate, pin-transferred to column 2, rows 1 to 32. Column 1 is neutral.
Rhodamine-labeled peptide (Rhodamine-[…]-NH2) was custom-synthesized and HPLC-purified by Invitrogen (Carlsbad, CA).
Four uL of reagents were dispensed to 1536-well Greiner black solid-bottom plates. Compounds and controls (23 nL) were transferred via Kalypsys PinTool. The plates were incubated for 10 min at room temperature, and then read on ViewLux (Perkin-Elmer) High-throughput CCD imager using BODIPY for the rhodamine-labeled decapeptide probe. During dispense, reagent bottles were kept submerged into 4 deg C water bath and all liquid lines were covered with aluminum foil to minimize probe and protein degradation. All screening operations were performed on a Kalypsys robotic system (Kalypsys, Inc., San Diego, CA) containing one RX-130 and two RX-90 anthropomorphic robotic arms.
In the case of `CNC(C)[C@@H](O)c1ccccc1` (stereo not given in full), the Potency was 7.94 µM (active).

Take `CO[C@@H]1C[C@@H](C[C@H]2CC[C@H](C)[C@@H]([C@@H](C)C(=O)O)O2)O[C@]2(O[C@](C)([C@H]3CC[C@@](C)(C4OC([C@H]5O[C@@](O)(CO)[C@H](C)C[C@@H]5C)C[C@@H]4C)O3)C[C@H]2C)[C@@H]1C` (stereo not given in full): the “activity, negative = inhibition” value was 2.64% (inactive).

For `OC(CNC1CCCCC1)c1ccccc1` (stereo not given), the “activity, negative = inhibition” value is 5.96% (inactive).

As for `Cc1ccc(S(=O)(=O)O[C@H]2CN3CCC2CC3)cc1`, the activity, negative = inhibition is -0.505% [at 14.2 µM] (inactive).

For the molecule `CC[C@@](O)(C(=O)O)c1cc2n(c(=O)c1CO)Cc1cc3ccccc3nc1-2`, the activity, negative = inhibition is -0.459% [at 14.2 µM] (inactive).

As to `CC(=O)OC1C2CCC3C1(CC(O)[C@@]1(O)[C@@H](CC(O)C1(C)C)[C@]3(C)O)C[C@@]2(C)O` (stereo not given in full), the Potency was 25.1 µM (active).

As for `COc1ccccc1N=Nc1c(O)[nH]c(=S)[nH]c1=O`, the “activity, negative = inhibition” value is 28.9% (inactive).

Take `COc1ccccc1N=C1SCCCN1C`: the Potency was 3.16 µM (active).

As for `CS(=N)(=O)CC[C@H](N)P(=O)(O)O` (stereo not given in full), the activity, negative = inhibition was 3.42% [at 14.2 µM] (inactive).

As for `CN(C)C1C(=O)C(C(N)=O)=C(O)[C@@]2(O)C(=O)C3=C(O)c4c(O)cccc4[C@@](C)(O)C3C[C@@H]12` (stereo not given in full), the “activity, negative = inhibition” value was 0.74% (inactive).

Turning to `C[C@@]12CC[C@H](O)C[C@@H]1CC[C@@H]1[C@@H]2CC[C@@]2(C)[C@@H](C3=CC(=O)OC3)[C@H](O)C[C@]12O`, the activity, negative = inhibition was 3.75% [at 14.2 µM] (inactive).

Regarding `CC(=O)c1c(O)c(C)c(O)c(Cc2c(O)c3c(c(C(=O)/C=C\c4ccccc4)c2O)OC(C)(C)C=C3)c1O`, the “activity, negative = inhibition” value is 5.48% (inactive).

On to `Fc1ccc(C(OCCN2CCN(C/C=C\c3ccccc3)CC2)c2ccc(F)cc2)cc1`, for which the “activity, negative = inhibition” value is 12.7% (inactive).

For the molecule `NCC[Se][Se]CCN`, the Potency is 0.631 µM (active).

Take `CC(C)CC(C)Nc1ccc(Nc2ccccc2)cc1` (stereo not given): the “activity, negative = inhibition” value was 0.206% (inactive).

Consider `ClC(Cl)=C(Cl)C(Cl)=C(Cl)Cl`, for which the “activity, negative = inhibition” value is 5.03% (inactive).

As to `CC(=O)O[C@H]1CC[C@@]2(C)[C@@H](CC[C@H]3[C@H]2CC(=O)[C@]2(C)[C@@H]3C[C@@H](N3CC3)[C@H]2C(C)=O)C1`, the activity, negative = inhibition is 4.86% [at 14.2 µM] (inactive).

For `CC(C)(c1ccccc1)c1ccc(O)cc1`, the “activity, negative = inhibition” value is -5% (inactive).

Turning to `O=C(O)C(=O)Cc1ccc2c(c1)OCO2`, the activity, negative = inhibition was -7.42% [at 14.2 µM] (inactive).

Consider `Cc1cc(-c2ccc(N)c(C)c2)ccc1N`, for which the Potency is 25.1 µM (active).

Turning to `CCN(CC)CCn1ncc2c(N)ncnc21`, the activity, negative = inhibition was 8.05% [at 14.2 µM] (inactive).

For `CN(C)[C@@H]1C(=O)C(C(N)=O)=C(O)[C@@]2(O)C(=O)C3=C(O)c4c(O)cccc4[C@@](C)(O)C3CC12` (stereo not given in full), the “activity, negative = inhibition” value is -6.35% (inactive).

For the molecule `O=C(O)C1C2CCC(O2)C1C(=O)O` (stereo not given), the “activity, negative = inhibition” value is 10.6% (inactive).

Take `CN1[C@@H]2CC[C@H]1CC(OC(=O)c1cc(Cl)cc(Cl)c1)C2` (stereo not given in full): the “activity, negative = inhibition” value is -5.38% (inactive).

`CC(C)(Cc1c[nH]c2ccc(Cl)cc12)NCCOc1ccccc1OCC1CC1`: the activity, negative = inhibition entry was “inactive”.

For `C[N+]12CN3CN(CN(C3)C1)C2`, the Potency is 8.91 µM (active).

As to `CC(C)CCC1(CCN)C(=O)NC(=O)NC1=O`, the activity, negative = inhibition was 2.09% [at 14.2 µM] (inactive).

Take `CCCCN1C2CCC1CC(OC(c1ccc(F)cc1)c1ccc(F)cc1)C2` (stereo not given): the “activity, negative = inhibition” value was 8.26% (inactive).

As to `C[C@H](Br)C(=O)N[C@H](CO)C(=O)O`, the activity, negative = inhibition is 5.42% [at 14.2 µM] (inactive).

Take `CC(C)(O)/C=C\C(=O)[C@](C)(O)[C@H]1[C@H](O)C[C@]2(C)[C@@H]3CC=C4[C@@H](C=C(O)C(=O)C4(C)C)[C@]3(C)C(=O)C[C@@]12C`: the activity, negative = inhibition is 6.59% [at 14.2 µM] (inactive).
